# The full list was thinned out, with hits kept by preference.
# p53 reactivator – re-activators of mutant p53; H1299 p53-A138V BP100-luciferase reporter, luminescence, 24 h; 0.063% of 320,000 active; Potency, µM (highest dose often 92.2 µM), for inactives: at the highest dose activity change, positive = activation, actives largely listed as activators; active = well fitted activation curve with a large enough effect; inconclusive = small, poorly fitted or top-dose-only effect; inactive = no such curve, though single readings can be large or run the other way; also: potency is read from the fitted curve at half-maximal effect; % of control where 0% means no effect; nearly all actives have a fitted effect of over 45% in size
#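 p53-null H1299 cells stably carrying temperature-sensitive p53-A138V and a BP100-luciferase reporter were pinned with compounds (4-point, 1:5 series) and held 24 hrs at 37 deg C. Luminescence was read 10 min after detection reagent.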
# ClpP mod – qHTS Assay for Activators of ClpP; ATP-dependent Clp protease proteolytic subunit (Bacillus subtilis (strain 168)), P80244; purified B. subtilis ClpP, FRET peptide cleavage, 20 min; Potency, µM (titrated, usually from 57.5 µM), inactives show at the highest dose activity change, negative = active; 1.9% of 340,000 active; active = well fitted falling curve with a large enough effect; inconclusive = small, poorly fitted or top-dose-only effect; inactive = no such curve, though single readings can be large or run the other way; also: potency is read from the fitted curve at half-maximal effect; the source files actives as falling curves though it sought activators and does not explain the sign; nearly all actives have a fitted effect of over 65% in size
#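 FRET quenching reversal measured ClpP activation: 10 microg/mL B. subtilis ClpP at pH 8 with the FRET-FV decapeptide, read at 430 nm after 320 nm excitation. The 20-min minus 0-min signal was scaled between DMSO/no-enzyme wells and ADEP (5.8 microM final).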
# Menin-MLL TR inh – inhibitors of human menin-MLL interaction, mutant MLL peptide. O00255. Menin + Texas Red MLL mutant peptide, fluorescence polarization. Potency, µM (series often up to 61.6 µM), for the others: at the highest dose FP activity change, negative = inhibition, most hits filed as inhibitors. 0.23% of 270,000 active. AID 1768; active = well fitted inhibition curve with a large enough effect in the polarisation, with a control signal flat, not every such curve was filed as active; inconclusive = small, poorly fitted or top-dose-only effect, or effect the other way, or a change in a side signal; inactive = no such curve, though single readings can be large or run the other way; the % refers to the polarisation; also: potency is read from the fitted curve at half-maximal effect; % of control where 0% means no effect
# Menin MLL FP FL – inhibitors of human menin-MLL interaction, wild-type MLL peptide. 290,000 tested, under 10 active. FP activity change, % at 61.4 µM. Fluorescence polarization, fluorescein-MLL peptide displacement from menin; active = well fitted curve in the direction sought with a large enough effect in the polarisation, not every such curve was filed as active; inconclusive = small, poorly fitted or top-dose-only effect, or effect the other way, or a change in a side signal; inactive = no such curve, though single readings can be large or run the other way; the % refers to the polarisation; also: % of control where 0% means no effect
# CXXC DNA block – blocks binding of human MLL CXXC domain to DNA | Q03164 | MLL-CXXC / FITC-HOXA9 DNA fluorescence polarization | Potency, µM (titrated, usually from 115 µM), without a hit: top-dose activity change, negative = inhibition, most hits filed as inhibitors | 0.037% of 290,000 active | AID 2662; active = well fitted inhibition curve with a large enough effect in the polarisation, with a control signal flat, not every such curve was filed as active; inconclusive = small, poorly fitted or top-dose-only effect, or effect the other way, or a change in a side signal; inactive = no such curve, though single readings can be large or run the other way; the % refers to the polarisation; also: potency is read from the fitted curve at half-maximal effect
#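 Purified MLL-CXXC (added from a 7 uM solution) was preincubated 5 min at ambient with pinned compounds in 50 mM Tris-HCl pH 7.5, 50 mM NaCl, 1 mM DTT, 0.05% BSA. Fluorescein-labeled HOX-A9 DNA (50 nM solution) followed, 30 min, then polarization read.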
# * hit, by the source's call; ? = inconclusive; · = no result given; [ ] = remark or other dose.
SMILES,p53 reactivator,ClpP mod,Menin-MLL TR inh,Menin MLL FP FL,CXXC DNA block
CCOc1ccc(CNC(=O)CCS(=O)(=O)Cc2ccc(C)cc2)cc1OC,-0.1%,25.1µM*,16.5%,-1.1,-2.8%
COC(=O)c1c(S(N)(=O)=O)c2ccccc2n1C,-3.2%,28.2µM*,1.0%,2.4,-3.8%
CCCCn1cc(S(=O)(=O)c2ccc(CC)cc2)c(=O)c2cc(F)c(N3CCCC(C)C3)cc21 (stereo not given),·,15.8µM*,·,·,·
Cc1ccc(S(=O)(=O)c2cn(C)c3cc(N4CCCC(C)C4)c(F)cc3c2=O)c(C)c1 (stereo not given),·,20µM*,·,·,·
C=CCNC(=S)Nc1ccc2nsnc2c1,20.3%,28.2µM*,17.6%,4.1,11.3%
COc1ccc(-c2cccc(-c3cc(=O)oc4cc(OC)cc(OC)c34)c2)cc1,16.1%,?,·,·,·
COc1ccc2[nH]c(=O)c(CN(C)C(=O)C3CCCCC3)cc2c1,3.5%,28.2µM*,-4.0%,4.0,0.8%
CCCN(Cc1cc2cc(OC)ccc2[nH]c1=O)C(=O)c1ccco1,0.0%,·,·,6.6,-5.7%
COc1ccc(Br)c2c1-c1nc(NC(=O)c3cccc(C)c3)sc1C2,·,-5.3%,·,·,·
Cc1cc(NCCCN2CCOCC2)n2nc(C)c(-c3ccccc3)c2n1,0.7%,-13.2%,-2.7%,1.2,-4.4%
COc1ccc2[nH]c(=O)c(CN(C)C(=O)c3ccncc3)cc2c1,-3.8%,?,-13.9%,5.2,1.9%
Cc1nc(NCC(=O)c2c[nH]c3ccccc23)sc1C,·,-16.0%,·,·,·
O=S(=O)(c1ccc(-c2csc(Nc3ccc(F)cc3)n2)cc1)N1CCCC1,-3.4%,20µM*,?,3.8,1.0%
CC(C)OC(=O)c1cc2c(ccn2C)n1CC(=O)N(Cc1ccccc1)c1ccccc1,3.1%,28.2µM*,-0.7%,-0.6,5.5%
CCCN1CCN(c2cc3c(cc2F)c(=O)c(S(=O)(=O)c2ccc(Cl)cc2)cn3C)CC1,·,15.8µM*,·,·,·
CCCN(Cc1cc2cc(OC)ccc2[nH]c1=O)C(=O)c1ccncc1,1.8%,31.6µM*,-1.2%,3.5,-2.5%
O=C(CCN1C(=O)/C(=C/c2ccccc2Cl)SC1=S)N1CCOCC1,15.8µM*,1.4%,-23.5%,-2.8,-12.4%
CN(C)c1cc(F)c(C=O)cc1F,·,0.6%,·,·,·
CSc1nc(-c2ccccc2)cc(C)c1C#N,0.0%,·,27.7%,4.6,-0.4%
Cc1ccc(OCC(=O)Nc2ccc3nc(SCC(=O)N(C)c4ccccc4)sc3c2)cc1,·,-2.6%,·,·,·
O=C(NCc1ccccc1)N(Cc1cc2cc3c(cc2[nH]c1=O)OCO3)CC1CCCO1 (stereo not given),-3.4%,28.2µM*,-15.1%,4.8,1.3%
Cc1ccc(S(=O)(=O)NC2(C(=O)O)CCCC2)cc1,·,35.5µM*,·,·,·
COc1ccc2[nH]c(=O)c(CN(CCc3ccccc3)C(C)=O)cc2c1,-2.0%,28.2µM*,-7.9%,0.6,-3.4%
CC(=O)Nc1cccc(NC(=O)CSc2nc(=O)n(CCN3CCOCC3)c3c2CCC3)c1,-0.4%,?,·,·,·
CCCCOc1ncnc2c1[nH]c1ccc(OCC)cc12,-4.1%,-29.2%,7.9%,1.5,5.4%
SMILES,p53 reactivator,ClpP mod,Menin-MLL TR inh,Menin MLL FP FL,CXXC DNA block
O=S(=O)(c1ccc2c(c1)CCC2)N1CCNCC1,0.1%,28.2µM*,·,·,·
COc1cccc([C@@H]2Oc3ccc(Br)cc3C[C@H]2OC(=O)NS(=O)(=O)c2ccc(C)cc2)c1,·,·,1.7%,3.8,·
Cn1c(=O)c2c(nc(SCC(=O)Nc3ccc(F)cc3)n2Cc2ccccc2F)n(C)c1=O,·,-1.7%,·,·,·
COc1ccc(Nc2ncnc3c2cnn3-c2ccc(C)cc2)cc1Cl,·,-15.0%,·,·,·
CCCCc1nc2c(c3c1C[C@H](C)OC3)CN(S(=O)(=O)c1ccc(Cl)c3nonc13)CC2,·,·,-0.9%[11.7 µM],8.1[11.7 µM],·
O=C(CSc1nc2ccccc2c(=O)n1CCCN1CCOCC1)Nc1cccc(S(=O)(=O)N2CCCCCC2)c1,-12.7%,17.8µM*,6.3%,-0.8,0.3%
c1ccc(-c2cc(N3CCOCC3)nc3ccccc23)cc1,·,28.2µM*,-19.0%,-0.6,-0.8%
Cc1cccc(NC(=O)c2cccc(NC(=O)Cc3cccs3)c2)c1,-9.1%,·,?,-7.3,-0.5%
CCCCc1nc(NCCO)c(C#N)c2c1CCCC2,-0.2%,4.2%,?,2.3,6.0%
COc1cccc(N2CCN(C(=O)C3Cc4ccccc4N3C(C)=O)CC2)c1 (stereo not given),·,-1.9%,·,·,·
CCOc1ccc(-c2nc(C#N)c(NCC3CCCO3)o2)cc1 (stereo not given),-2.8%,-33.7%,6.5%,5.6,5.6%
CCOC(=O)c1ncc2[nH]c3cccc(OC(C)C)c3c2c1C,·,·,31.4%,-1.0,·
Oc1ccc(NCc2ccc(OCc3ccccc3)cc2)cc1,?,-5.3%,?,?,-10.6%
COc1ccc(N2CCN(C(=O)c3ccc(Cn4c(=S)[nH]c5ccc(N6CCOCC6)cc5c4=O)cc3)CC2)cc1,3.9%,·,5.3%,-5.3,-1.2%
Cc1ccc(S(=O)(=O)c2cn(C)c3cc(N4CCN(C)CC4)c(F)cc3c2=O)c(C)c1,?,4.6%,·,·,3.5%
COCCNC(=O)c1nn(-c2ccc(Cl)cc2)nc1CO,·,14.1µM*,·,·,·
COc1ccc(S(=O)(=O)N2CCOCC2)cc1NC(=O)COC(=O)C1CCC1,-3.6%,35.5µM*,·,·,·
COc1ccc(C(=O)Nc2ccc(N3CCOCC3)cc2)cc1S(=O)(=O)N1CCCC1,-3.0%,0.8%,·,·,·
COc1cc(/C=C2\CC(C(C)(C)C)C/C(=C\c3cc(OC)c(OC)c(OC)c3)C2=O)cc(OC)c1OC (stereo not given),-12.9%,-2.1%,7.94µM*,-15.8,?
Cc1onc(-c2ccccc2)c1C(N)=O,-5.6%,-1.0%,?,-0.9,2.6%
COc1cc(N)c(Cl)cc1C(=O)OCC(=O)Nc1cccnc1Cl,-1.5%,28.2µM*,·,·,·
COc1cccc2sc(NNC(=O)C3=COCCO3)nc12,-0.4%,35.5µM*,0.5%,?,32.7%
Cc1ccccc1NC(=O)Cc1c(O)c2ccccc2[nH]c1=O,4.0%,15.8µM*,7.8%,0.3,0.2%
Cc1ccc(S(=O)(=O)NCC(c2ccc3c(c2)OCO3)N2CCOCC2)cc1 (stereo not given),2.5%,28.2µM*,·,·,·
COc1ccc(C)cc1N(C(=O)COc1ccccc1)c1nc2ccccc2s1,6.7%,10µM*,-15.1%,·,7.5%
CCN(CC)CCCN(Cc1cc2cc(OC)ccc2[nH]c1=O)C(=O)Nc1ccc(F)cc1,-0.2%,28.2µM*,-10.2%,-0.5,6.7%
CC(=O)Nc1ccc(NC(=O)c2oc3ccc4c(c3c2C)C(=O)CC(C)(C)O4)cc1,·,-12.9%,·,·,·
O=S(=O)(c1ccccc1)N(Cc1ccccc1)c1ccccn1,-7.6%,-1.4%,0.1%,0.4,7.2%
O=C(CCN1C(=O)/C(=C/c2ccccc2Cl)SC1=S)N1CCCC1,-32.3%,·,-21.3%,-2.4,27.0%
